Several values for one entry are separate records, joined by “and”; a condition that tells them apart may be missing. Identical values can stand only once. Activity calls are given as the source filed them.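 The calls were made as follows, unless noted: active = thallium flux through the channel raised or lowered by more than 3 SD from vehicle-only wells, actives on both sides; inactive = the rest.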 Numbered stars: 1 amine (or outer) side, 2 acyl side, 3 side chain; on linkers, the order of the positions; unused ones are H or OH. Bridge positions count the residues as written; N and C are the ends. Square brackets hold non-standard residues; d marks the D form. Peptide text beside a SMILES is read from it. I, II: the chains in the order shown. Actinocin(9to1) = Cc1c2oc3c(C)ccc(C(=O)[*:1])c3nc-2c(C(=O)[*:2])c(N)c1=O; NMeV = CN[CH](C(=O)O)C(C)C; Sar = CNCC(=O)O
Assays:
[1] = P. berghei load reduction in hepatocytes – cell-based, HepG2, luciferase luminescence, HepG2 viability, primary screen (AID 624349; in the data active = parasite load remaining mostly below about 12%, no sharp cut-off; inactive = mostly above about 10%;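 also: 100% = mean of DMSO negative control wells on the same plate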); conditions: P. berghei liver stage in HepG2, luciferase luminescence, concentration not given here; parasite load remaining: stronger effect = lower value; viability: measured here: HepG2 viability without parasites
[2] = signal quenchers or enhancers, Cy5 substrate/SSB – biochemical, NIH Clinical Collection, E. coli SSB, artefact control for HCV NS3 helicase inhibitor project (AID 743268; call rule not given here); conditions: Cy5-oligo bound E. coli SSB, fluorescence interference
[3] = test system: Hepatitis C virus NS3 helicase; assay: blockers of NS3h binding to DNA – biochemical, fluorescence polarization, NIH Clinical Collection, primary screen (AID 743270; call rule not given here); conditions: NS3 helicase binding to Cy5-dT15 DNA, stronger effect = higher value, concentration not given here
[4] = target: Single-stranded DNA-binding protein (Escherichia coli (strain K12)) (UniProt P0AGE0); assay: SSB-ssDNA binding inhibitors – biochemical, fluorescence polarization, NIH Clinical Collection, counter-screen for HCV NS3 helicase inhibitor project (AID 743271; in the data active = inhibition above about 28%); conditions: E. coli SSB-DNA binding, stronger effect = higher value, concentration not given here
[5] = compounds distorting NS3 helicase fluorescence signal – biochemical, NIH Clinical Collection, artefact control for HCV NS3 helicase inhibitor project (AID 743272; call rule not given here;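 also: HCV NS3 helicase with a Cy5 labelled single stranded DNA probe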); conditions: fluorescence interference counterscreen, HCV NS3 helicase assay; stronger effect = lower value
[6] = modulation of C. elegans fzo-1 (AID 1259413; call rule not given here;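 also: fzo-1 mutant C. elegans worms in liquid wells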); conditions: C. elegans fzo-1 modulator screen, mean read-out; stronger effect = higher value
[7] = test system: F380Y; assay: BK channel mutant inhibitors and activators – cell-based, U2OS BacMam, thallium flux, beta subunits, selectivity assay, profiling panel (AID 1259406); conditions: U2OS BacMam BK variants, at 30 µM;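 also: initial slope of Thallos dye fluorescence rise after thallium is added; log ratio against the mean of 0.3% DMSO vehicle wells on the same plate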
[8] = test system: F380Y/beta1; assay: as above; conditions: U2OS BacMam BK variants, at 30 µM
[9] = test system: F380Y/beta2Delta; assay: as above; conditions: U2OS BacMam BK variants, at 30 µM
[10] = test system: F380Y/beta4; assay: as above; conditions: U2OS BacMam BK variants, at 30 µM
[11] = target: Calcium-activated potassium channel subunit alpha-1 (Homo sapiens) + Leucine-rich repeat-containing protein 26 (Homo sapiens) (UniProt Q12791+Q2I0M4); assay: as above; conditions: U2OS BacMam BK variants, F380Y/Slo1WT/gamma1, at 30 µM
Chain of Calcium-activated potassium channel subunit alpha-1 (Homo sapiens) + Leucine-rich repeat-containing protein 26 (Homo sapiens) (Q2I0M4 whole entry, looked up, one chain of several): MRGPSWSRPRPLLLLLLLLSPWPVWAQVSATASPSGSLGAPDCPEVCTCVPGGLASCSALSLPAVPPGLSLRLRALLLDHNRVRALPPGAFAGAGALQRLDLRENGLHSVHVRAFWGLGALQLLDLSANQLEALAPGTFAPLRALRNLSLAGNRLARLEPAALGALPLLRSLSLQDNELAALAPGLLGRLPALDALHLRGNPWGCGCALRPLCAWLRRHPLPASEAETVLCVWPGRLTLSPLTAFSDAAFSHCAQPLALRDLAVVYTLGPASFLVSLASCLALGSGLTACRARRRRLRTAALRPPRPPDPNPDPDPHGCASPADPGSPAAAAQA

[12] = test system: R275C; assay: as above; conditions: U2OS BacMam BK variants, at 30 µM
[13] = test system: R275C/beta1; assay: as above; conditions: U2OS BacMam BK variants, at 30 µM
[14] = test system: R275C/beta2Delta; assay: as above; conditions: U2OS BacMam BK variants, at 30 µM
[15] = test system: R275C/beta4; assay: as above; conditions: U2OS BacMam BK variants, at 30 µM
[16] = test system: R275C/Slo1WT/beta2; assay: as above; conditions: U2OS BacMam BK variants, at 30 µM
[17] = viability loss with induced miR-34 in A549 – imaging, A549 dox-inducible miR-34, nuclei and caspase counts, primary screen (AID 1347080;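 active = compounds whose cell count with miR-34 switched on is under 0.7 times the count with it off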); conditions: A549 miR-34 inducible, Hoechst nuclei count, 48 h
[18] = MELAS cybrid and Rieske KO viability enhancers – cell-based, MELAS cybrids, Rieske KO mouse fibroblasts, CellTiter-Glo, primary screen (AID 1508586;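 active = mean z-score across replicates of 1.96 or higher in either the MELAS or the Rieske mutant cell line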;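 also: z relative to plate mean and SD of compound and empty wells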); conditions: low glucose
[19] = galactose survival enhancers in mitochondrial complex I cybrids – cell-based, galactose medium, ATP luminescence, primary screen (AID 1645843;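 active = z-score of at least 1.8 in each of two replicates, scored against plate mean and spread of sample wells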;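 also: positive z means more ATP and so rescue of galactose-driven cybrid death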); conditions: complex I mutant cybrid cells, 72 h, stronger effect = higher value
[20] = test system: Neuropilin-2 / VEGF-C interaction (human); assay: small molecules blocking Neuropilin-2/VEGF-C interaction – biochemical, microplate binding format, z-score (AID 743281; call rule not given here); conditions: microplate NRP2/VEGF-C binding assay; stronger effect = lower value
[21] = stronger effect = lower value, cell number ratio, induced over uninduced
[22] = measured here: relative caspase fold change +Dox/-Dox
[23] = measured here: total cells with miR-34 induction, stronger effect = lower value
[24] = measured here: total cells without miR-34 induction
[25] = MELAS cybrid survival, CellTiter-Glo 48 h, stronger effect = higher value
[26] = Rieske KO mouse fibroblast survival, CellTiter-Glo 72 h

CCC[C@@H]1C[C@@H](C(=O)N[C@H]([C@@H](C)O)[C@H]2O[C@H](SC)[C@H](O)[C@@H](O)C2O)N(C)C1 (stereo partly specified)
91%: viability [1]
inactive: parasite load remaining [1] 97.8% | fluorescence ratio [2] 0.98 | inhibition [3] -5% | inhibition [4] -3.53% | fluorescence ratio [5] 1.03 | mean signal [6] 237 | log fold change Tl+ flux [7] 0.0293 | log fold change Tl+ flux [8] -0.0324 | log fold change Tl+ flux [9] 0.0245 | log fold change Tl+ flux [10] 0.0251 | log fold change Tl+ flux [11] 0.0541 | log fold change Tl+ flux [12] -0.0022 | log fold change Tl+ flux [13] -0.0579 | log fold change Tl+ flux [14] -0.0468 | log fold change Tl+ flux [15] -0.0617 | log fold change Tl+ flux [16] -0.0428

C=C1/C(=C\C=C2/CCC[C@]3(C)[C@@H]([C@H](C)CCCC(C)(C)O)CC[C@@H]23)C[C@@H](O)C[C@@H]1O
active: log fold change Tl+ flux [13] 0.0898
inactive: parasite load remaining [1] 39.1% and 53.6% | fluorescence ratio [2] 0.98 | inhibition [3] 3.56% | inhibition [4] 2.21% | fluorescence ratio [5] 0.91 | fold change [17, 21] 1.03 and 0.94 | z-score [18, 25] -0.162 | z-score [19] -0.805 | log fold change Tl+ flux [7] 0.103 | log fold change Tl+ flux [8] 0.0867 | log fold change Tl+ flux [9] 0.0281 | log fold change Tl+ flux [10] 0.0801 | log fold change Tl+ flux [11] 0.0668 | log fold change Tl+ flux [12] -0.0123 | log fold change Tl+ flux [14] 0.0428 | log fold change Tl+ flux [15] 0.0602 | log fold change Tl+ flux [16] -0.0015
72.4% and 142%: viability [1]
5100 and 8330: cell count [17, 23]
-0.598: z-score [18, 26]
1.63 and 1.45: fold change [17, 22]
4940 and 8850: cell count [17, 24]

C[n+]1ccccc1C=NO
127%: viability [1]
11500: cell count [17, 23]
4.73: fold change [17, 22]
inactive: parasite load remaining [1] 51.7% | fold change [17, 21] 0.861 | log fold change Tl+ flux [7] -0.0173 | log fold change Tl+ flux [8] 0.0118 | log fold change Tl+ flux [9] -0.00109 | log fold change Tl+ flux [10] -0.0377 | log fold change Tl+ flux [11] -0.000474 | log fold change Tl+ flux [12] -0.00984 | log fold change Tl+ flux [13] 0.0135 | log fold change Tl+ flux [14] 0.00623 | log fold change Tl+ flux [15] -0.0487 | log fold change Tl+ flux [16] -0.0159
13300: cell count [17, 24]

Cc1c2oc3c(C)ccc(C(=O)NC4C(=O)NC(C(C)C)C(=O)N5CCCC5C(=O)N(C)CC(=O)N(C)C(C(C)C)C(=O)OC4C)c3nc-2c(C(=O)NC2C(=O)NC(C(C)C)C(=O)N3CCCC3C(=O)N(C)CC(=O)N(C)C(C(C)C)C(=O)OC2C)c(N)c1=O (stereo unspecified) (I: TVP[Sar][NMeV] / II: TVP[Sar][NMeV]; ester I:1-I:C, II:1-II:C; linker I:N-II:N via Actinocin(9to1); configuration not given here)
2640: cell count [17, 23]
2570: cell count [17, 24]
1.2: fold change [17, 22]
inactive: fold change [17, 21] 1.02 | z-score [19] -1.86 | log fold change Tl+ flux [7] -0.0282 | log fold change Tl+ flux [8] 0.0244 | log fold change Tl+ flux [9] -0.0313 | log fold change Tl+ flux [10] -0.0252 | log fold change Tl+ flux [11] -0.013 | log fold change Tl+ flux [12] -0.0516 | log fold change Tl+ flux [13] 0.0499 | log fold change Tl+ flux [14] -0.00324 | log fold change Tl+ flux [15] 0.0337 | log fold change Tl+ flux [16] 0.0757

CCN(CC)C(=O)[C@]1(c2ccccc2)C[C@@H]1CN
-0.158: z-score [18, 26]
inactive: parasite load remaining [1] 94.6% | fluorescence ratio [2] 1.07 | inhibition [3] 1.98% | inhibition [4] -3.18% | fluorescence ratio [5] 1.06 | z-score [20] -0.224 | mean signal [6] 248 | z-score [18, 25] -0.406 | log fold change Tl+ flux [7] 0.0604 | log fold change Tl+ flux [8] 0.0284 | log fold change Tl+ flux [9] -0.038 | log fold change Tl+ flux [10] 0.00308 | log fold change Tl+ flux [11] 0.0521 | log fold change Tl+ flux [12] -0.00612 | log fold change Tl+ flux [13] -0.0552 | log fold change Tl+ flux [14] -0.0341 | log fold change Tl+ flux [15] 0.0155 | log fold change Tl+ flux [16] 0.0022
71.3%: viability [1]

CCCc1nc(C(C)(C)O)c(C(=O)O)n1Cc1ccc(-c2ccccc2-c2nn[nH]n2)cc1
9480 and 8420: cell count [17, 23]
inactive: parasite load remaining [1] 103% | fluorescence ratio [2] 1.02 | inhibition [3] 1.19% | inhibition [4] -0.1% | fluorescence ratio [5] 0.93 | fold change [17, 21] 0.897 and 0.859 | z-score [18, 25] 0.347 | z-score [19] 0.54 and -0.09 | log fold change Tl+ flux [7] -0.0187 | log fold change Tl+ flux [8] 0.00703 | log fold change Tl+ flux [9] 0.0323 | log fold change Tl+ flux [10] -0.0244 | log fold change Tl+ flux [11] 0.0466 | log fold change Tl+ flux [12] 0.0686 | log fold change Tl+ flux [13] 0.00561 | log fold change Tl+ flux [14] 0.0191 | log fold change Tl+ flux [15] -0.0131 | log fold change Tl+ flux [16] -0.0157
2.28 and 0.39: fold change [17, 22]
69%: viability [1]
-0.184: z-score [18, 26]
10600 and 9810: cell count [17, 24]

CC1(C)C[C@@H]1C(=O)N/C(=C\CCCCSC[C@H](N)C(=O)O)C(=O)O
71.9%: viability [1]
inactive: parasite load remaining [1] 86.6% | fluorescence ratio [2] 1.03 | inhibition [3] 0.4% | inhibition [4] -0.1% | fluorescence ratio [5] 1.01 | z-score [20] -0.458 | mean signal [6] 226 | log fold change Tl+ flux [7] 0.00013 | log fold change Tl+ flux [8] 0.0415 | log fold change Tl+ flux [9] 0.0097 | log fold change Tl+ flux [10] -0.0167 | log fold change Tl+ flux [11] -0.0144 | log fold change Tl+ flux [12] -0.0675 | log fold change Tl+ flux [13] 0.00997 | log fold change Tl+ flux [14] 0.0368 | log fold change Tl+ flux [15] 0.0142 | log fold change Tl+ flux [16] 0.00806

O=C(O)COCCN1CCN([C@H](c2ccccc2)c2ccc(Cl)cc2)CC1
73.9%: viability [1]
inactive: parasite load remaining [1] 91.6% | z-score [20] -0.677 | mean signal [6] 261 | log fold change Tl+ flux [7] 0.0476 | log fold change Tl+ flux [8] 0.0381 | log fold change Tl+ flux [9] 0.0598 | log fold change Tl+ flux [10] -0.027 | log fold change Tl+ flux [11] 0.0629 | log fold change Tl+ flux [12] -0.011 | log fold change Tl+ flux [14] 0.083 | log fold change Tl+ flux [15] 0.0472 | log fold change Tl+ flux [16] 0.0404
active: log fold change Tl+ flux [13] 0.122

Source: PubChem BioAssay
